Laboratory results as given in the supplement of paper PMC10849652.
About 8,800 targets were measured; listed, in parts, are those with a hit and a random draw of the rest. About 0.5% of all pairs of compound and target were hits.

compound: COC(=O)[C@H](CCSC)NC(=O)C1=C(C=C(C=C1)NC[C@H](CS)N)C2=CC=CC=C2; assay: log2 fold change, soluble protein after heating vs DMSO (PISA); higher = thermal stabilisation; K562 lysate, 10 uM; active = over 0.2 and 3.5 SD of the protein, either way, in both replicates (recomputed)
Procedure, shortened: (§1)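 To prepare the extract, K562 pellets were dounce-homogenised in PBS pH 7.4 with 1 mM MgCl2, giving crude material at 1 mg/mL protein. This was treated with 10 μM compound for 30 min, then heated in aliquots for 3 min over 48°C-58°C before pooling and addition of NP-40 to 0.5% at 4°C. Centrifugation at 21,000xg for 90 min left soluble protein in the supernatant, which TMTpro 16plex LC-MS/MS quantified with equalised channel sums. Results are log-two fold changes in thermal stability compared with solvent controls, from duplicates.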

UniProt Q9NQW6, sequence (Q9NQW6 whole entry, looked up): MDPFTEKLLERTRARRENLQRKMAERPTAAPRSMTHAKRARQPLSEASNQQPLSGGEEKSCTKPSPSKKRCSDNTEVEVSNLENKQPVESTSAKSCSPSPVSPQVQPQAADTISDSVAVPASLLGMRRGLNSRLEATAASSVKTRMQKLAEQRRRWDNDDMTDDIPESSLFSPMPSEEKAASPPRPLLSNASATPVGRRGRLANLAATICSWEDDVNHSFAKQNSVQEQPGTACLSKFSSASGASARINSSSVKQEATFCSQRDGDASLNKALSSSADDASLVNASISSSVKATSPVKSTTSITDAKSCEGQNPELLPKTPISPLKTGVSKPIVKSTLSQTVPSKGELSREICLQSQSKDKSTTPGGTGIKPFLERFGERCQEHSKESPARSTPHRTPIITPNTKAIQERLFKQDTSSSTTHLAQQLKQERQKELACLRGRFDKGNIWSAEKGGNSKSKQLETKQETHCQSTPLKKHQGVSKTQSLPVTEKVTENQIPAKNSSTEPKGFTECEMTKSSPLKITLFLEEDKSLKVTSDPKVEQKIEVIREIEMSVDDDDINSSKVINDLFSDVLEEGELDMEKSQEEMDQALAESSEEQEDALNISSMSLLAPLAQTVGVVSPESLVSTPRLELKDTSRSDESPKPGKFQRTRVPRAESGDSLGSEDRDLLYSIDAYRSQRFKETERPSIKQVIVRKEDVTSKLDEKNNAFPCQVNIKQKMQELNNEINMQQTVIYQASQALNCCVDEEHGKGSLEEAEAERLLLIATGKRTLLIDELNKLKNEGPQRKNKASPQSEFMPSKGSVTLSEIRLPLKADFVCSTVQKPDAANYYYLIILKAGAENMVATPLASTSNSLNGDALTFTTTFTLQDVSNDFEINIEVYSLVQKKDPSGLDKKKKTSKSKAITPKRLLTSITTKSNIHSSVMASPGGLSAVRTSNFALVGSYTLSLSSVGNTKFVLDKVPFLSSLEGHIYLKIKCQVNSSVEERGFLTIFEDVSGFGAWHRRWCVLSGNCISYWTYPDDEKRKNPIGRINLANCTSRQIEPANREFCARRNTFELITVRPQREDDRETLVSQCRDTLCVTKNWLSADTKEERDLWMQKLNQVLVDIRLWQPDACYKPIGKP
UniProt P52895, sequence (P52895 whole entry, looked up): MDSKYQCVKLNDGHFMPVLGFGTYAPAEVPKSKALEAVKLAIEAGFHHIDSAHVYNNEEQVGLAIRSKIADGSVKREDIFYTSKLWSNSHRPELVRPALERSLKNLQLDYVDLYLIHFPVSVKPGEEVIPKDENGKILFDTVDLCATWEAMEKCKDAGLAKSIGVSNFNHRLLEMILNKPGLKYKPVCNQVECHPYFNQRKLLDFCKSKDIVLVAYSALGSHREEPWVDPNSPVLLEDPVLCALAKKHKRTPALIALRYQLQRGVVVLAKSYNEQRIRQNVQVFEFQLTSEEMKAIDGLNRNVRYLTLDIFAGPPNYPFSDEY
UniProt P27144, sequence (P27144 whole entry, looked up): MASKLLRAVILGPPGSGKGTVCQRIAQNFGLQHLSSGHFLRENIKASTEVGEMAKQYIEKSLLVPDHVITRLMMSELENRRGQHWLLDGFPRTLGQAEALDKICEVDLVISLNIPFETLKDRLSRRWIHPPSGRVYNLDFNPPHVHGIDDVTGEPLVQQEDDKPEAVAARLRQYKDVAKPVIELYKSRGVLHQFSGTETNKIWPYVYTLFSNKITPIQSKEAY
UniProt P42330, sequence (P42330 whole entry, looked up): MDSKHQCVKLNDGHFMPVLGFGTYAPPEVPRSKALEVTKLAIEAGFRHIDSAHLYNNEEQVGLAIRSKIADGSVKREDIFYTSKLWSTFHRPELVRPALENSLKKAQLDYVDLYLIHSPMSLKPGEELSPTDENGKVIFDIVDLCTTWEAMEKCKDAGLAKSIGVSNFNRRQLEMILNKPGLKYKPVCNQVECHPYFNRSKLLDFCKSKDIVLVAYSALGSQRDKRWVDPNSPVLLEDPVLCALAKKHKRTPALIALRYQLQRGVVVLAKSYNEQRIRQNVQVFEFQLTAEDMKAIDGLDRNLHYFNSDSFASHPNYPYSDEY
UniProt Q8N6T3, sequence (Q8N6T3 whole entry, looked up): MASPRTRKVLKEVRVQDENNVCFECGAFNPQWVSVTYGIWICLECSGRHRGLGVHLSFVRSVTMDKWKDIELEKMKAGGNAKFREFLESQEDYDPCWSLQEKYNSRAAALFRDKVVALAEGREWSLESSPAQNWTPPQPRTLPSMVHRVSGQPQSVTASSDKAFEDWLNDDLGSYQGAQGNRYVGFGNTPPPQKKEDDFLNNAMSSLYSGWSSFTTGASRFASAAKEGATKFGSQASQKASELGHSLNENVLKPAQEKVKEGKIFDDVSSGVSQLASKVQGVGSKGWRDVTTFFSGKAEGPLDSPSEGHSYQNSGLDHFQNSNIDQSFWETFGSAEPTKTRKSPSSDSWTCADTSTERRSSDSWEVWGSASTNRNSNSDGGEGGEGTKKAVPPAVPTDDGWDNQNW
UniProt Q99943, sequence (Q99943 whole entry, looked up): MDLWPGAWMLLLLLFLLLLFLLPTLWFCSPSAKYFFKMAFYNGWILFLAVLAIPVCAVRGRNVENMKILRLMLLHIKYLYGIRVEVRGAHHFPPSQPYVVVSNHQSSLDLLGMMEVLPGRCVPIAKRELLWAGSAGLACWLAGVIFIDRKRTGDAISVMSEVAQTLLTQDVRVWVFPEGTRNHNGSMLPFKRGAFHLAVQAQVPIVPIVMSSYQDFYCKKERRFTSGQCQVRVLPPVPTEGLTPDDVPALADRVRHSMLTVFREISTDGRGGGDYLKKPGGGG
UniProt Q9Y303, sequence (Q9Y303 whole entry, looked up): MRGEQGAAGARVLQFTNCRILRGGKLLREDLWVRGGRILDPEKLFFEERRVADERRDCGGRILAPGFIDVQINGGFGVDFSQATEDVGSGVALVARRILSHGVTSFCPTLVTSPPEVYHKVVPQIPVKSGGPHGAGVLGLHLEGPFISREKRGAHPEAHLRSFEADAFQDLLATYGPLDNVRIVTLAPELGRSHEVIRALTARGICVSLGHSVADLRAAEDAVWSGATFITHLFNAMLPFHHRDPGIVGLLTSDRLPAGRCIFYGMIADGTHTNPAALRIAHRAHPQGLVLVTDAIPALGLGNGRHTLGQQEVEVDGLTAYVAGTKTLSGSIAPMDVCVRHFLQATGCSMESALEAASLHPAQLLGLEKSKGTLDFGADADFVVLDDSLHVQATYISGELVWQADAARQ
UniProt P51649, sequence (P51649 whole entry, looked up): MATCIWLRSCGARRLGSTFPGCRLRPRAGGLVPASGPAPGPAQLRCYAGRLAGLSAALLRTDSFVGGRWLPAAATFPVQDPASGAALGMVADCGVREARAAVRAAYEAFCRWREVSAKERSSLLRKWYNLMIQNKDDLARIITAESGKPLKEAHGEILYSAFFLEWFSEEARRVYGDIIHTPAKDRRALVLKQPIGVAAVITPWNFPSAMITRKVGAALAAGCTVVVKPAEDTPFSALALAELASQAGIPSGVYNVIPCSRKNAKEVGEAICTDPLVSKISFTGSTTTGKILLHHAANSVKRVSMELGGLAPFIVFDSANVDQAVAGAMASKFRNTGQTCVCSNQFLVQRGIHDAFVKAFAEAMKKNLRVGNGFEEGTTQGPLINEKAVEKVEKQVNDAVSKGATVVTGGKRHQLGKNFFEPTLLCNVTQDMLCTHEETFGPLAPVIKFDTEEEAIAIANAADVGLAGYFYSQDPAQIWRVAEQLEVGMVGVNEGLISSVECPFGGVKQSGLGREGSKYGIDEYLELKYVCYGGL
UniProt Q9UHB7, sequence (Q9UHB7 whole entry, looked up): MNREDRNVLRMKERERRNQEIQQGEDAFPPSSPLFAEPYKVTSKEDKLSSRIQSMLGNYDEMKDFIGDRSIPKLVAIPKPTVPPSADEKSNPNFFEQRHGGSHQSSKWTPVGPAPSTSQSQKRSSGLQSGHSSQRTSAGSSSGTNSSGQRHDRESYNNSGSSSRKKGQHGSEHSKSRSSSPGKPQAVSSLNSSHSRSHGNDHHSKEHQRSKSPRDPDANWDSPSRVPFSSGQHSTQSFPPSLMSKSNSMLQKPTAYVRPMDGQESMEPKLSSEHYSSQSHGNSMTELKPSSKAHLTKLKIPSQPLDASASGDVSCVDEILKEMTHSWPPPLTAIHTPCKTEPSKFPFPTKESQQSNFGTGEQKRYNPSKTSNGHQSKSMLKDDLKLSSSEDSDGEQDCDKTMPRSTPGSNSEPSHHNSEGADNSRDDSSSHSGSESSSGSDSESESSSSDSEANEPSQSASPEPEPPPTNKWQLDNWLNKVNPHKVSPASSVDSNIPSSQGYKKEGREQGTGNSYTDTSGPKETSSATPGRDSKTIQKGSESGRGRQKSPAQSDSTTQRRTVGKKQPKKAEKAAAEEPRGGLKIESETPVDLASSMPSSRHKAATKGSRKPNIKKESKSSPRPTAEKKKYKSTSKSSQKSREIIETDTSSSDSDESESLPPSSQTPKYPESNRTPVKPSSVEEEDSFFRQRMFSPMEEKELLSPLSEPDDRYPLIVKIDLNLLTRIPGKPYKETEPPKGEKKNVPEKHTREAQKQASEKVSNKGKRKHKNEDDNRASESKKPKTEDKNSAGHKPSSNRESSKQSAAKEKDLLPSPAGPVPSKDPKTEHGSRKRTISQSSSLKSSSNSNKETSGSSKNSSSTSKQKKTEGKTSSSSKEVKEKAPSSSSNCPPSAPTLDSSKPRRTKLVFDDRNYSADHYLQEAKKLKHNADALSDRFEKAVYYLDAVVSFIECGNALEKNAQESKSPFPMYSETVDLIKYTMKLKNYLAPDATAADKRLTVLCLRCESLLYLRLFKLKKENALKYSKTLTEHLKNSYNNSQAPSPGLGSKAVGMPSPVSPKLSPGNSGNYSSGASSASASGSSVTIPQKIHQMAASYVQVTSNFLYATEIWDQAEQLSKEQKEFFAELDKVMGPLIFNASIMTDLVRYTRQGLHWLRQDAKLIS
UniProt P00568, sequence (P00568 whole entry, looked up): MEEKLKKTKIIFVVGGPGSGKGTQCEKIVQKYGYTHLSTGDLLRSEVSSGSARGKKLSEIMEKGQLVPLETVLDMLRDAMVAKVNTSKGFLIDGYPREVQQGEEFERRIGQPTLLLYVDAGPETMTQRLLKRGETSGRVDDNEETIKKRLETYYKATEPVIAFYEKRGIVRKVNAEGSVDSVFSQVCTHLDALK

log2 fold change, inactive:
APAF1 (UniProt O14727) 0.129
ASCC2 (UniProt Q9H1I8) 0.037
AP1G2 (UniProt O75843) -0.015
ANLN (UniProt Q9NQW6) 0.102
ACLY (UniProt P53396) 0.133
AKT2 (UniProt P31751) 0.037
AIMP2 (UniProt Q13155) 0.093
ACIN1 isoform 5 (UniProt Q9UKV3) -0.01
ANP32E (UniProt Q9BTT0) -0.008
ACADS (UniProt P16219) 0.071
ANXA2 isoform 2 (UniProt P07355) -0.007
AMDHD2 isoform 3 (UniProt Q9Y303) 0.1
ACSL4 (UniProt O60488) 0.073
AKR1C3 (UniProt P42330) 0.022
ANP32A (UniProt P39687) -0.048
AFF4 (UniProt Q9UHB7) -0.027
ARHGAP25 isoform 4 (UniProt P42331) 0.038
AK4 (UniProt P27144) -0.07
AIFM2 (UniProt Q9BRQ8) 0.107
AK1 (UniProt P00568) -0.07
ABI1 isoform 9 (UniProt Q8IZP0) -0.057
APOB (UniProt P04114) 0.003
AKR1B1 (UniProt P15121) 0.009
AGTPBP1 (UniProt Q9UPW5) -0.031
ABCF2 isoform 2 (UniProt Q9UG63) 0.08
ARFGAP1 (UniProt Q8N6T3) -0.054
AMD1 (UniProt P17707) -0.107
AGPAT1 (UniProt Q99943) -0.016
ASB6 (UniProt Q9NWX5) 0.174
AGL (UniProt P35573) 0.178
ALDH5A1 isoform 2 (UniProt P51649) 0.077
AKR1C2 (UniProt P52895) 0.018
ALG8 (UniProt Q9BVK2) -0.09

log2 fold change, active:
ABCD3 (UniProt P28288) 0.444
ARL1 (UniProt P40616) -0.293
ARMC6 (UniProt Q6NXE6) 0.234

compound: COc1cc(Nc2ncc3c(n2)-c2ccc(Cl)cc2C(c2c(F)cccc2OC)=NC3)ccc1C(=O)O [alisertib]; assay: as above
Procedure, shortened: as §1

log2 fold change, inactive:
APAF1 (UniProt O14727) -0.027
ASCC2 (UniProt Q9H1I8) -0.014
AP1G2 (UniProt O75843) 0.037
ANLN (UniProt Q9NQW6) 0.051
ABCD3 (UniProt P28288) 0.044
ACLY (UniProt P53396) 0.016
AKT2 (UniProt P31751) 0.003
AIMP2 (UniProt Q13155) 0.011
ACIN1 isoform 5 (UniProt Q9UKV3) 0.032
ANP32E (UniProt Q9BTT0) -0.019
ACADS (UniProt P16219) -0.003
ANXA2 isoform 2 (UniProt P07355) 0.002
AMDHD2 isoform 3 (UniProt Q9Y303) 0.023
ACSL4 (UniProt O60488) -0.017
AKR1C3 (UniProt P42330) 0.056
ANP32A (UniProt P39687) 0.018
AFF4 (UniProt Q9UHB7) -0.022
ARL1 (UniProt P40616) 0.081
ARHGAP25 isoform 4 (UniProt P42331) 0.012
AK4 (UniProt P27144) 0.026
AIFM2 (UniProt Q9BRQ8) -0.032
AK1 (UniProt P00568) 0
ABI1 isoform 9 (UniProt Q8IZP0) -0.02
APOB (UniProt P04114) -0.024
AKR1B1 (UniProt P15121) 0.015
AGTPBP1 (UniProt Q9UPW5) 0.097
ABCF2 isoform 2 (UniProt Q9UG63) 0.014
ARFGAP1 (UniProt Q8N6T3) 0.245
AMD1 (UniProt P17707) 0.027
AGPAT1 (UniProt Q99943) -0.015
ASB6 (UniProt Q9NWX5) -0.001
AGL (UniProt P35573) -0.004
ALDH5A1 isoform 2 (UniProt P51649) 0.001
AKR1C2 (UniProt P52895) 0.002
ALG8 (UniProt Q9BVK2) 0.076
ARMC6 (UniProt Q6NXE6) 0.005
